We go through 26 compounds from PubChem BioAssay (NCATS).

What all share (experiment): Cytotoxic Profiling of Annotated Libraries Using Quantitative High-Throughput Screening (AID 1296008); also: nearly all actives have a fitted effect of over 60% in size
Details in all cases: Five cell lines viability, CellTiter-Glo ATP luminescence, 48-72 h; max response: hits give low values
(In general: ATP-based viability assays read luminescence as a measure of living cells.)

One experiment relates to CRL-7250. The procedure, abridged:
(§1)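 Cytotoxicity was measured as CellTiter-Glo ATP luminescence, read after 10 min at room temperature. Compound treatment of the cells lasted 48 or 72 hr at 37 degrees Celsius in a qHTS format.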

In the next experiment the test system is HEK293. The essentials:
as §1

The test system of a further experiment is HaCat. The procedure, abridged:
as §1

The subject of another experiment is KB-3-1. The essentials: as §1
A further experiment has as its system NIH3T3. The procedure, abridged:
as §1

The structures appear in SMILES notation. Inconclusive results are not listed. Unmarked numbers belong to inactive results. Activity calls are given as the source filed them. Calls follow the shape of the dose curve; as a rule, active = well fitted inhibition curve with a large enough effect; inconclusive = small, poorly fitted or top-dose-only effect; inactive = flat fitted curve, though single readings scatter. Where a SMILES comes first, the peptide text is derived from it.
% is scaled to controls: 0 for no effect and ±100 for the full control effect; potency is read from the fitted curve at half-maximal effect.

As to `C[C@]1(O)CC[C@@H]2C(C(=O)O)=CO[C@@H](O[C@@H]3O[C@H](COC(=O)/C=C/c4ccc(O)c(O)c4)[C@@H](O)[C@H](O)[C@H]3O)[C@@H]21`, the compound was called inactive in the experiment on CRL-7250, in the experiment on HaCat and in the experiment on NIH3T3. Further, the max response in the experiment on HEK293 is 0.933%; in the experiment with KB-3-1 it was 9.19%.
As for `C/C=C(\C)C(=O)OCC1OC(OCC2OC(OC3(CO)OC(CO)C(O)C3O)C(O)C(O)C2O)C(O)C(O)C1O` (stereo not given), the max response in the experiment on CRL-7250 was -0.798%; in the experiment with HEK293, -3.28%. The outcome in the experiment with HaCat, in the experiment with KB-3-1 and with NIH3T3 was inactive.
On to `CC1CCC2C(C)(C)C(O)C(O)CC2(C)C12Cc1c(O)cc(CO)c(C=O)c1O2` (stereo not given), for which the max response was 1.89% in the experiment on CRL-7250, -2.44% with HEK293, 2.63% with KB-3-1 and 0.788% in the experiment on NIH3T3. Further, the outcome in the experiment on HaCat was inactive.
With `COC(=O)C1=C[C@@H](O)[C@@H](O)[C@H](O[C@@H]2O[C@H](CO)[C@@H](O)[C@H](O)[C@H]2OC(=O)/C=C/c2ccccc2)C1`, the max response was -2.62% with CRL-7250, -6.26% with HEK293, -5.3% in the experiment on KB-3-1 and -1.73% in the experiment on NIH3T3. The call in the experiment with HaCat was inactive.
In the case of `CC(C)(O)[C@@H]1CC[C@]2(CO)[C@@H](O)CC[C@](C)(O)[C@H]2[C@@H]1O[C@@H]1O[C@H](CO)[C@@H](O)[C@H](O)[C@H]1O`, the max response is 1.76% with CRL-7250, 1.77% in the experiment with HEK293, 8.79% in the experiment with KB-3-1 and 0.484% in the experiment on NIH3T3. Also, in the experiment on HaCat, the compound was classed as inactive.
With `COc1cnc(-n2cnc(C)n2)c2[nH]cc(C(=O)C(=O)N3CCN(C(=O)c4ccccc4)CC3)c12`, the compound was classed as inactive in the experiment with CRL-7250, with HaCat, in the experiment on KB-3-1 and with NIH3T3. In the experiment with HEK293, the max response is -12.9%.
As to `Cc1ncc(NC(=O)c2ccc(CN3CCN(C)CC3)c(C(F)(F)F)c2)cc1Nc1nccc(-c2cccnc2)n1`, the max response with CRL-7250 is -2.29%; with KB-3-1, 8.35%; in the experiment on NIH3T3, 1.55%. Besides, the Potency with HEK293 is 16.4 µM (active). In addition, the compound was classed as inactive in the experiment with HaCat.
As to `C[C@@H]1O[C@@H](O[C@@H]2[C@@H](O)[C@H](O[C@H]3[C@H](O[C@H]4CC[C@@]5(C)C(CC[C@]6(C)C5CC=C5[C@@H]7CC(C)(C)CC[C@]7(C(=O)O[C@@H]7O[C@H](CO)[C@@H](O)[C@H](O)[C@H]7O)CC[C@]56C)C4(C)C)O[C@H](C(=O)O)[C@@H](O)[C@@H]3O)OC[C@H]2O)[C@H](O)[C@H](O)[C@H]1O` (stereo not given in full), the max response in the experiment with CRL-7250 was 2.65%; in the experiment with HEK293, -0.54%. The result in the experiment with HaCat, in the experiment with KB-3-1 and in the experiment with NIH3T3 was inactive.
On to `C[C@@H]1O[C@@H](O[C@H]2[C@@H]3C=CO[C@@H](O[C@@H]4O[C@H](CO)[C@@H](O)[C@H](O)[C@H]4O)[C@@H]3[C@@]3(CO)O[C@@H]23)[C@H](O)[C@H](O)[C@H]1OC(=O)/C=C/c1ccc(O)cc1`, for which the max response with CRL-7250 is -9.97%; with HEK293 it was 1.82%; in the experiment on KB-3-1, -5.93%; with NIH3T3, -3.44%. Besides, in the experiment with HaCat, the outcome was inactive.
For `COc1c2ccoc2nc2c(OC)c(O[C@@H]3O[C@@H](C)[C@H](O)[C@@H](O[C@@H]4O[C@H](CO)[C@@H](O)[C@H](O)[C@H]4O)[C@H]3OC(C)=O)ccc12`, in that order: 0.0337%, -0.274%, 9.99%, -1.67% and “inactive”.
Turning to `O=C(O)C[C@H]1CCC(=O)[C@@H]1C/C=C\CCO`, the result with CRL-7250, in the experiment on HaCat and in the experiment with NIH3T3 was inactive. The max response is 0.813% with HEK293 and 0.282% with KB-3-1.
Take `CC1(C)CC[C@]2(C(=O)O)CC[C@]3(C)C(=CCC4[C@@]5(C)CC[C@H](O)C(C)(C)C5CC[C@]43C)C2C1` (stereo not given in full): the outcome in the experiment on CRL-7250 and with HaCat was inactive. Moreover, the values for the max response in the experiment on HEK293, with KB-3-1 and in the experiment on NIH3T3 were -9.46%, 2.08% and -3.2%, respectively.
Take `CC1(C)CC2C(O)C3=C(CC(C)(O)C2C1)C(=O)OC3` (stereo not given): the compound was called inactive with CRL-7250, with HaCat, in the experiment with KB-3-1 and in the experiment with NIH3T3. Further, the max response with HEK293 is -1.51%.
`C[C@H]1CC[C@H]2[C@@H](C=C[C@@](C)(O)[C@]2(C)C(=O)CCO)C1`: the compound was called inactive with CRL-7250, in the experiment with HaCat and in the experiment with NIH3T3. The max response was 4.9% in the experiment with HEK293 and 5.8% in the experiment on KB-3-1.
Consider `O=C(O)c1ccnc2cc(C(OCC3CCC(F)(F)CC3)c3ccccc3Cl)[nH]c12` (stereo not given), for which the max response in the experiment with CRL-7250 is 2.57%; with HEK293 it was 4.55%; with HaCat, -20.6%; with KB-3-1 it was 8.39%. In addition, the result in the experiment on NIH3T3 was inactive.
For `COc1c(-c2ccc(O)cc2)cc(OC)c2c1oc1cc(O)c(OC3OC(CO)C(O)C3O)cc12` (stereo not given), the max response in the experiment on CRL-7250 was -0.713%; in the experiment on HEK293 it was -3.64%; with HaCat, -7.87%. Further, the call in the experiment on KB-3-1 and with NIH3T3 was inactive.
As to `COc1ccc(C2(O)c3c(ccc4c3OC(C)(CCC=C(C)C)C=C4)NC(=O)C2OC)cc1` (stereo not given), the compound was called inactive in the experiment on CRL-7250, in the experiment with HaCat and with NIH3T3. The results for the max response with HEK293 and in the experiment with KB-3-1 were -6.81% and 5.8%, respectively.
Take `C/C=C1/[C@H](O[C@@H]2O[C@H](CO)[C@@H](O)[C@H](O)[C@H]2O)OC=C(C(=O)OC)[C@H]1CC(=O)OCCc1ccc(OC(=O)C[C@@H]2C(C(=O)OC)=CO[C@@H](O[C@@H]3O[C@H](CO)[C@@H](O)[C@H](O)[C@H]3O)/C2=C/C)cc1`: the values for the max response in the experiment with CRL-7250, with HEK293 and with NIH3T3 were -8.75%, -1.34% and 2.32%, respectively. For the same compound, the compound was called inactive in the experiment with HaCat and in the experiment on KB-3-1.
As to `CC(C)c1ccc2c(c1)C(=O)CC1C(C)(C(=O)O)CCCC21C` (stereo not given), the max response is -5.24% in the experiment with CRL-7250, -1.52% in the experiment with HEK293, -0.919% in the experiment on KB-3-1 and -2.58% with NIH3T3. The call with HaCat was inactive.
As for `CC(C)C1NC(=O)CNC(=O)C2CCCN2C(=O)C(Cc2c[nH]c3ccccc23)NC(=O)CNC(=O)C(Cc2ccc(O)cc2)NC(=O)CNC1=O` (stereo not given) (cyclo(GVGYGWP); configuration not given here), the max response with CRL-7250 is -2.61%; in the experiment with HEK293, 3.25%; in the experiment on NIH3T3, -0.317%. Besides, the compound was called inactive with HaCat and in the experiment with KB-3-1.
Take `CC1OC(OC2C(OC(=O)[C@]34CCC(C)(C)C[C@H]3C3=CCC5[C@@]6(C)CC[C@H](OC7OC(C(=O)O)C(O)C(O)C7O)C(C)(C)C6CC[C@@]5(C)[C@]3(C)CC4O)OC(CO)C2O)C(O)C(O)C1OC1OCC(O)C(O)C1O` (stereo not given in full): the max response was 0.472% in the experiment with CRL-7250, -8.42% in the experiment on HEK293, 8.03% in the experiment with KB-3-1 and -0.0675% in the experiment with NIH3T3. Besides, in the experiment on HaCat, the result was inactive.
`CC(CNS(=O)(=O)C(C)C)c1ccc(-c2ccc(C#N)cc2)cc1` (stereo not given): the Potency in the experiment on CRL-7250 is 5.8 µM (active); in the experiment on HEK293, 7.31 µM (active). The compound was called inactive in the experiment with HaCat. The max response in the experiment on KB-3-1 was -27.5%; in the experiment with NIH3T3, -14.2%.
Consider `CC1=C2CC(=O)C(C)CC/C=C(\C)CC2OC1=O` (stereo not given), for which the call with CRL-7250 and with HaCat was inactive. Also, the max response is -1.49% in the experiment on HEK293, 1.48% in the experiment on KB-3-1 and 2.98% in the experiment on NIH3T3.
For `C=C1C(O)C(OC(=O)c2ccccc2)C2C(C)(C(=O)O)CCCC2(C)C1CC/C(C)=C\CO` (stereo not given), the results for the max response in the experiment on CRL-7250, with HEK293 and with KB-3-1 were -4.65%, -1.62% and 5.47%, respectively. The compound was classed as inactive with HaCat and in the experiment on NIH3T3.
For the compound `CC(C)C[C@H](NC(=O)[C@@H]1O[C@H]1C(=O)O)C(=O)NCCCCN=C(N)N`, the max response in the experiment with CRL-7250 was -9.88%; with HEK293, -19.1%; in the experiment with KB-3-1, 2.43%; in the experiment with NIH3T3, 0.0799%. Further, in the experiment on HaCat, the outcome was inactive.
As to `O=C(NC/C=C/CN1CCN(c2cccc(Cl)c2Cl)CC1)c1ccc(-c2ccccn2)cc1`, the max response in the experiment with CRL-7250 was -4.15%; with KB-3-1, -2.38%; in the experiment on NIH3T3, 2.53%. The Potency in the experiment with HEK293 is 13 µM (active). For the same compound, the compound was classed as inactive in the experiment on HaCat.
